The text below walks through data of PubChem BioAssay (NCI).

Compounds without any hit were thinned out: in the full panel of roughly 83,000, 20% have a hit.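 Values shown are percent growth following 48 h exposure of cells in 96-well plates to a single concentration of compound; below 10 was considered active.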 Unmarked numbers belong to inactive results. Activity calls are given as the source filed them.

Among the test systems are HCT-15 colon; HT29 colon; SNB-75 CNS; SNB-19 CNS; U251 CNS; PC-3 prostate; SK-MEL-5 melanoma; UACC-62 melanoma; LOX IMVI melanoma; SK-MEL-28 melanoma.
Test in all cases: NCI-60 one-dose screen, 48 h (100 = growth as untreated, 0 = no growth, -100 = all killed)
Common to all, as to conditions: 10 µM unless noted

On to `COc1ccc(Oc2ccc(/C=N/NC(=O)CSc3nc4ccccc4c(=O)n3-c3ccc(Cl)cc3)cc2)cc1`, for which the growth in the test with HCT-15 colon was 56%; in the test on HT29 colon, 16.1%; in the test with SNB-75 CNS, 41.6%; with SNB-19 CNS, 61.5%; in the test with U251 CNS, 36.5%; with PC-3 prostate, 63.7%. The growth with SK-MEL-5 melanoma was 78%; in the test on UACC-62 melanoma it was 61.9%; in the test on LOX IMVI melanoma, 14.7%; in the test with SK-MEL-28 melanoma, 89.3%.
Regarding `Cc1nc(-c2ccccc2O)ccc1C(=O)N=Nc1c(O)[nH]c2ccc(Br)cc12`, the growth was 69.9% with HCT-15 colon; 112% in the test on HT29 colon; 93.7% in the test on SNB-75 CNS; 101% in the test on SNB-19 CNS; 103% in the test with U251 CNS; 88.2% in the test on PC-3 prostate. Moreover, the growth with SK-MEL-5 melanoma was 96.9%; in the test on UACC-62 melanoma it was 91.6%; in the test on LOX IMVI melanoma, 107%; in the test on SK-MEL-28 melanoma it was 101%.
Regarding `C=C=COc1cccc(/C(N)=N/C(N)=N/c2nc3ccccc3s2)c1`, the growth in the test on HCT-15 colon was 83.6%; with HT29 colon it was 107%; with SNB-75 CNS, 85.6%; in the test on SNB-19 CNS it was 97.5%; with U251 CNS, 80.5%; in the test with PC-3 prostate, 30.3%. For the same molecule, the growth in the test on SK-MEL-5 melanoma was 98.5%; in the test on UACC-62 melanoma, 94.2%; with LOX IMVI melanoma, 37.7%; in the test with SK-MEL-28 melanoma, 64%.
Consider `NC/C(=C/F)COc1ccc2nc(NCc3cccnc3)oc2c1`, for which the growth with HCT-15 colon is 109%; with HT29 colon, 112%; in the test with SNB-75 CNS, 63.1%; with SNB-19 CNS, 105%; in the test on U251 CNS it was 105%; in the test with PC-3 prostate it was 104%. Also, the growth with SK-MEL-5 melanoma is 99.5%; in the test on UACC-62 melanoma it was 101%; in the test with LOX IMVI melanoma it was 98%; in the test with SK-MEL-28 melanoma, 110%.
With `CC(=O)N(C)C1CCc2c(sc(NC(=O)c3ccc(C(C)(C)C)cc3)c2C(N)=O)C1` (stereo not given), the growth is 57.1% with HCT-15 colon; 77.7% in the test on HT29 colon; 39.2% with SNB-75 CNS; 74.7% in the test with SNB-19 CNS; 51.8% in the test on U251 CNS; 45.9% with PC-3 prostate. The growth with SK-MEL-5 melanoma was 91.7%; in the test with UACC-62 melanoma, 85.7%; in the test on LOX IMVI melanoma, 29.5%; with SK-MEL-28 melanoma, 80%.
Regarding `C=CCn1c(-c2nc3ccc(C(=C(C#N)C#N)c4ccccc4)cc3[nH]2)cc2cc(Br)ccc21`, the growth was 30.4% with HCT-15 colon; 64.4% with HT29 colon; 89.3% in the test with SNB-75 CNS; 70.8% in the test with SNB-19 CNS; 51.9% in the test on U251 CNS; 31.5% in the test with PC-3 prostate. Further, the growth in the test with SK-MEL-5 melanoma is 55.9%; in the test on UACC-62 melanoma, 39.5%; in the test on LOX IMVI melanoma it was 36.4%; with SK-MEL-28 melanoma it was 82.9%.
With `Nc1nc(Nc2ccccc2SSc2ccccc2Nc2nc(N)nc(-c3cccc(Br)c3)n2)nc(-c2cccc(Br)c2)n1`, the growth in the test on HCT-15 colon was 50.8%; in the test with HT29 colon, 108%; with SNB-75 CNS it was 53.9%; in the test on SNB-19 CNS, 25.4%; in the test on U251 CNS it was -43.9% (active); in the test with PC-3 prostate it was 34.7%. The growth in the test on SK-MEL-5 melanoma is 91.2%; in the test with UACC-62 melanoma it was 88.3%; with LOX IMVI melanoma, -62.1% (active); in the test with SK-MEL-28 melanoma, 98.9%.
As to `COc1cc2c(cc1OC)C(Sc1ccc(F)cc1)c1c(nc(N)c(C#N)c1N)O2` (stereo not given), the growth in the test on HCT-15 colon was -70.7% (active); in the test on HT29 colon it was 5.15% (active); with SNB-75 CNS it was 52.9%; with SNB-19 CNS it was -82.5% (active); in the test on U251 CNS, -77.5% (active); with PC-3 prostate it was -84% (active). The growth in the test with SK-MEL-5 melanoma was -82.5% (active); in the test with UACC-62 melanoma, -74.2% (active); in the test with LOX IMVI melanoma it was -91.1% (active); with SK-MEL-28 melanoma, -71.9% (active).
For `CS(=O)(=O)Nc1cc(-c2ccc3ncc(C#N)c(Nc4cccc(Cl)c4F)c3c2)cnc1Cl`, the growth was 8.27% (active) in the test on HCT-15 colon; 2.88% (active) with HT29 colon; 47.9% with SNB-75 CNS; 5.43% (active) in the test with SNB-19 CNS; -8.19% (active) in the test with U251 CNS; -16.3% (active) with PC-3 prostate. In addition, the growth with SK-MEL-5 melanoma was -89.9% (active); with UACC-62 melanoma, -32% (active); with LOX IMVI melanoma, -62.2% (active); with SK-MEL-28 melanoma, 2.61% (active).
As to `CCCC(=O)NC(c1cccnc1)c1cc(C(C)(C)C)c2cccnc2c1O` (stereo not given), the growth was 35.4% in the test on HCT-15 colon; 34% with HT29 colon; 37.4% in the test with SNB-75 CNS; 31.6% with SNB-19 CNS; 18.6% in the test with U251 CNS; 44.1% with PC-3 prostate. For the same molecule, the growth in the test with SK-MEL-5 melanoma was -15.4% (active); in the test with UACC-62 melanoma, 7.53% (active); with LOX IMVI melanoma, 20.3%; in the test on SK-MEL-28 melanoma, 24.6%.
In the case of `CCCCCc1ccc(S(=O)(=O)Nc2cccc(-c3csc(NC(=O)CN4CCN(CCO)CC4)n3)c2)cc1`, the growth with HCT-15 colon was 51.3%; in the test on HT29 colon, 35.6%; in the test with SNB-75 CNS it was 88%; in the test with SNB-19 CNS, 82.6%; with U251 CNS, 55.4%; with PC-3 prostate it was 64.1%. Also, the growth with SK-MEL-5 melanoma is 51.7%; with UACC-62 melanoma it was 90%; with LOX IMVI melanoma it was -45.9% (active); in the test with SK-MEL-28 melanoma it was 79.4%.
Regarding `CC(C)(C)c1ccc(C(=O)Nc2sc3c(c2C(N)=O)CC/C(=N\O)C3)cc1`, the growth is 10.4% with HCT-15 colon; 5.87% (active) in the test with HT29 colon; 44.2% in the test with SNB-75 CNS; 26.7% in the test on SNB-19 CNS; 17.9% in the test with U251 CNS; 18.7% in the test on PC-3 prostate. In addition, the growth is -29.4% (active) with SK-MEL-5 melanoma, 12.7% in the test with UACC-62 melanoma, 3.93% (active) with LOX IMVI melanoma and 31.4% with SK-MEL-28 melanoma.
Consider `CCc1ccc(SC2c3ccc(N(CC)CC)cc3Oc3nc(N)c(C#N)c(N)c32)cc1` (stereo not given), for which the growth was -88% (active) in the test on HCT-15 colon; -54.6% (active) with HT29 colon; 12.7% with SNB-75 CNS; -95.1% (active) in the test on SNB-19 CNS; -71.3% (active) in the test on U251 CNS; -74% (active) in the test on PC-3 prostate. Also, the growth with SK-MEL-5 melanoma is -97% (active); in the test on UACC-62 melanoma, -32.7% (active); in the test with LOX IMVI melanoma it was -86.6% (active); with SK-MEL-28 melanoma it was -18.7% (active).
